Reference: PubChem BioAssay (Tox21)
A number with no mark means an inactive call. Records with an inconclusive call do not appear. A call without a number means that no potency is given here. Calls of active or inactive are those of the source. Unless noted, the call rests on the fitted dose curve; in most records, active means well fitted curve in the direction sought with a large enough effect in the repeat runs; inconclusive means weak or mixed curves; inactive means no such curve, though single readings can be large; an effect the other way counts as inactive or inconclusive.

What was measured:
[1] = qHTS assay for small molecules that induce genotoxicity in human embryonic kidney cells expressing luciferase-tagged ATAD5 (AID 651632); further: nearly all actives have a fitted effect of over 15% in size
Method in brief: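 Test compounds were delivered by pin tool onto HEK293T reporter cells (2,000/well) expressing ATAD5 fused to luciferase. After 16 hr at 37C, 5% CO2, Amplite was added for 30 min at room temperature and luminescence was measured.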

[2] = qHTS assay to test for compound auto fluorescence at 460 nm (blue) in HEK293 cells (AID 720678)
Method in brief: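 HEK293 cells (2,000/well, medium with 10% dialyzed FBS) attached 4-5 hr, then exposed to compound overnight at 37C, 5% CO2. Blue fluorescence read at 405/460 nm, with triamterene as reference fluorophore.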

[3] = qHTS assay to test for compound auto fluorescence at 535 nm (green) in HEK293 cells (AID 720680)
[4] = qHTS assay to test for compound auto fluorescence at 460 nm (blue) in HEK293 cell free culture (AID 720681)
Method in brief: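 Blue fluorescence (Ex 405/Em 460 nm, triamterene-equivalent) was read immediately after pin transfer of compound or DMSO into medium (DMEM, 10% FBS) without cells.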

[5] = qHTS assay to test for compound auto fluorescence at 590 nm (red) in HEK293 cell free culture (AID 720683)
Method in brief: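 Red-channel autofluorescence of compounds in culture medium (DMEM, 10% FBS), no cells, measured at 540/590 nm. Rose Bengal sodium is the reference fluorophore for equivalence.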

[6] = qHTS assay to test for compound auto fluorescence at 590 nm (red) in HepG2 cell free culture (AID 720684)
Method in brief: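 Cell-free; medium MEM + 10% FBS; compound or DMSO added by pintool; read Ex 540/Em 590 nm; Rose Bengal sodium as red reference fluorophore.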

[7] = qHTS assay to test for compound auto fluorescence at 460 nm (blue) in HepG2 cell free culture (AID 720685)
Method in brief: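 Cell-free plates of MEM plus 10% FBS received 23 nL compound or DMSO vehicle; blue-channel (405/460 nm) intensity scored against triamterene as reference fluorophore.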

[8] = qHTS assay to test for compound auto fluorescence at 535 nm (green) in HepG2 cell free culture (AID 720686)
[9] = qHTS assay to test for compound auto fluorescence at 460 nm (blue) in HepG2 cells (AID 720687)
Method in brief: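 Blue-channel autofluorescence (Ex/Em 405/460 nm, triamterene-equivalent) was measured after 1 hr compound exposure at 37 C, 5% CO2. Cells were HepG2, plated overnight at 37 C in MEM plus 10% FBS.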

[10] = qHTS assay to identify small molecule antagonists of the estrogen related receptor signaling pathway with the pleiotropic PPARgamma coactivator (PGC) from Tox21 10K library (AID 1224841; call rule not given here; further: actives are mostly falling curves and most rising ones were filed inactive; nearly all actives have a fitted effect of over 50% in size; further: potency means the concentration at half of the fitted maximal effect)
Method in brief: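 In the PGC/ERR line, DMSO solutions of test chemicals are pin-delivered to 2,000 cells/well six hours after dispensing. Following eighteen hours' incubation, One-Glo reagent is added and luminescence recorded.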

[11] = target: Thyrotropin receptor (Homo sapiens) (UniProt P16473); assay: qHTS assay to identify small molecule agonists of the thyroid stimulating hormone receptor (TSHR) signaling pathway (AID 1224843; calls by dose curve; further: nearly all actives have a fitted effect of over 45% in size; further: potency means the concentration at half of the fitted maximal effect)
Chain of Thyrotropin receptor (Homo sapiens) (P16473 whole entry, looked up): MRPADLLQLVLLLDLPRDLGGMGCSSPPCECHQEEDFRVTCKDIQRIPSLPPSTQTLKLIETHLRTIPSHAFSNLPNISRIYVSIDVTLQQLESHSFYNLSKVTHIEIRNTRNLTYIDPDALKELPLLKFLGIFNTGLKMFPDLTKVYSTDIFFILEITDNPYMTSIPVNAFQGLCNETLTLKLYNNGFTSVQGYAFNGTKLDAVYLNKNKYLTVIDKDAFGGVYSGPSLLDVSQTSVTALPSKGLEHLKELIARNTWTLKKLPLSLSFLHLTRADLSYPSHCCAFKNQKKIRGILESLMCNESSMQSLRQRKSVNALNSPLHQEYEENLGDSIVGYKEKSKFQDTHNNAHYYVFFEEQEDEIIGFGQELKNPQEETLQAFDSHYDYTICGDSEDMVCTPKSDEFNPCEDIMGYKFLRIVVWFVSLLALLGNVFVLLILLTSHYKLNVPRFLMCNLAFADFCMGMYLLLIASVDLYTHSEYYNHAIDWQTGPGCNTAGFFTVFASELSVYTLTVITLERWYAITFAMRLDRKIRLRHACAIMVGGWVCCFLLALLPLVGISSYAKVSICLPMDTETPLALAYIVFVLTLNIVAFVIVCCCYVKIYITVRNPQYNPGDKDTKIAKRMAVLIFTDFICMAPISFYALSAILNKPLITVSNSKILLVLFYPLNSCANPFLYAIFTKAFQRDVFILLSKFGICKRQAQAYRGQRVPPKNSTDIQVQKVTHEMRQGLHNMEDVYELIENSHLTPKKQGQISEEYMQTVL
Method in brief: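 Agonist activity read as cAMP rise via d2/cryptate HTRF competition, 1 h room-temperature detection, in HEK293 cells expressing TSHR. Fifteen-point titrations, each run in triplicate, with a 30 min room-temperature incubation beforehand.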

[12] = qHTS assay to identify small molecule antagonists of the estrogen related receptor (ERR) signaling pathway from Tox21 library (AID 1224848); further: nearly all actives have a fitted effect of over 50% in size; further: potency means the concentration at half of the fitted maximal effect
Method in brief: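 Luciferase luminescence (ONE-Glo, 30 min room temperature) was the read-out. Cells of the NTP-supplied ERR line, 2,000 per well, were given 6 h at 37 C before compound addition in DMSO and 18 h exposure at 37 C.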

[13] = qHTS RealTime-Glo MT Cell Viability Assay in HEK293 cells - 8 hour (AID 1224887); further: nearly all actives have a fitted effect of over 50% in size; further: potency means the concentration at half of the fitted maximal effect
Method in brief: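 Measured as luminescence from the same continuously cultured HEK293 wells at successive time points (0, 8, 16, 24, 32, 40 h) after compound addition. Reagent present from seeding; dosing at 5 h; incubation 37 C.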

[14] = target: Estrogen receptor (Homo sapiens) (UniProt P03372); assay: qHTS assay to identify small molecule antagonists of the estrogen receptor alpha (ER-alpha) signaling pathway using the BG1 cell line in the presence of 0.1 nM 17-beta-estradiol (AID 1259244); further: nearly all actives have a fitted effect of over 50% in size; further: potency means the concentration at half of the fitted maximal effect
Chain of Estrogen receptor (Homo sapiens) (P03372 whole entry, looked up): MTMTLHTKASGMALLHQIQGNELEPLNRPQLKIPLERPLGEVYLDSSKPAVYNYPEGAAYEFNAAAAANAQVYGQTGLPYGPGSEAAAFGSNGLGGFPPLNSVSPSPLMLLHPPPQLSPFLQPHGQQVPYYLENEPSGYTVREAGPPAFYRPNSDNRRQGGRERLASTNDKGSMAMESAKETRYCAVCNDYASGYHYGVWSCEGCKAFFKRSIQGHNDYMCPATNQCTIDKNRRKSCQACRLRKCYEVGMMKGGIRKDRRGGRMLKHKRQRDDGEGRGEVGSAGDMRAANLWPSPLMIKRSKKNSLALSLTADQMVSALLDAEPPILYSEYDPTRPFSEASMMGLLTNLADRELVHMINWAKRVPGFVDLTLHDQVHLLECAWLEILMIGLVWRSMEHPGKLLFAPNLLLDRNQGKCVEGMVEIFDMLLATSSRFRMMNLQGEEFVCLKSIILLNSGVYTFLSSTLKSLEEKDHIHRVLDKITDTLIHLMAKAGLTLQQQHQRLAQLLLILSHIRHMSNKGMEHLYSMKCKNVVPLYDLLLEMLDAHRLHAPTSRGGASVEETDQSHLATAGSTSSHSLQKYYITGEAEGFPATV
Method in brief: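 Seeding of stripped-serum-adapted VM7Luc4E2 cells, 24 h attachment, compound transfer, then 0.1 nM final 17beta-estradiol; after 22 h incubation, ONE-Glo reagent and luminescence reading.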

[15] = target: Estrogen receptor beta (Homo sapiens) (UniProt Q92731); assay: qHTS assay to identify small molecule agonists of the estrogen receptor beta (ER-beta) signaling pathway (AID 1259377; active means well fitted activation curve with a large enough effect in the signal ratio in the repeat runs, not every such curve was filed as active; the % refers to the signal ratio)
Chain of Estrogen receptor beta (Homo sapiens) (Q92731 whole entry, looked up): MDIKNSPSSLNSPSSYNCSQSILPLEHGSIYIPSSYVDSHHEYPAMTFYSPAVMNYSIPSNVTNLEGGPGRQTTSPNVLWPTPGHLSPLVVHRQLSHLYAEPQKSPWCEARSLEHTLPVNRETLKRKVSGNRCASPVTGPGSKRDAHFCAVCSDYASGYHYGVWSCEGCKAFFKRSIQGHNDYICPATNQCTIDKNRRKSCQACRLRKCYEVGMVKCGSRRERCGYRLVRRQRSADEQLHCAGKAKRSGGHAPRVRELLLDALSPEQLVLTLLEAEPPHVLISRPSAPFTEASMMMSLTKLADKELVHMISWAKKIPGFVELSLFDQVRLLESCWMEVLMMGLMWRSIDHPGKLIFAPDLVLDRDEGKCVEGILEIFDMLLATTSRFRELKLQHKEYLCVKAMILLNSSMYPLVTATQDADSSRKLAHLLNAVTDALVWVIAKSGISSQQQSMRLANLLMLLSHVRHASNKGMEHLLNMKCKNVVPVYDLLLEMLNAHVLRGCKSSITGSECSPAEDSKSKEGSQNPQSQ
Method in brief: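 qHTS in ER-beta-UAS-bla HEK293T cells: 6 hr settling, then 16 hr compound at 37C, then LiveBLAzer substrate 2 h at RT before fluorescence reading.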

[16] = target: Thyrotropin-releasing hormone receptor (Homo sapiens) (UniProt P34981); assay: qHTS assay to identify small molecule antagonists of the thyrotropin-releasing hormone receptor (TRHR) signaling pathway (AID 1346877; active means well fitted inhibition curve with a large enough effect in the repeat runs, not every such curve was filed as active; further: series mostly up to about 51 µM)
Chain of Thyrotropin-releasing hormone receptor (Homo sapiens) (P34981 whole entry, looked up): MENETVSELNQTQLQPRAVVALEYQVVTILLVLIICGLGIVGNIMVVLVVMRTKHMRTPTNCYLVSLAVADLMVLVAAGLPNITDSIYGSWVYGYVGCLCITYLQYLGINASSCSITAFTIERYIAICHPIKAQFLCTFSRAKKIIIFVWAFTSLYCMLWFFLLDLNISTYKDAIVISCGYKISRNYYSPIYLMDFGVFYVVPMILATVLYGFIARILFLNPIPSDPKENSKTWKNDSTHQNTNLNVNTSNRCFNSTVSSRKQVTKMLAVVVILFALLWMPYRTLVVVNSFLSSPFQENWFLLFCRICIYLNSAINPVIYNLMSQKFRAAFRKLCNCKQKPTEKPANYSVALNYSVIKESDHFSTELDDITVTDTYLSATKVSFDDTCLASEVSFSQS
Method in brief: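 Human TRHR in HEK293 cells; inhibition of the intracellular calcium rise triggered by 1 nM TRH was followed by fluorescence over 3 min. Compounds were run at 15 concentrations, three replicates each.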

[17] = qHTS assay to test for compound auto fluorescence at 590 nm (red) in HepG2 cells (AID 720674)
Method in brief: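 We screened compounds on adherent HepG2 cells, incubating them for an hour at 37 C in 5% CO2 before reading emission at 590 nm under 540 nm excitation; values reflect equivalence to Rose Bengal sodium fluorescence.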

[18] = target: Progesterone receptor (Homo sapiens) (UniProt P06401); assay: qHTS assay to identify small molecule agonists of the progesterone receptor (PR) signaling pathway (AID 1346784; calls by dose curve; further: nearly all actives have a fitted effect of over 30% in size)
Chain of Progesterone receptor (Homo sapiens) (P06401 whole entry, looked up): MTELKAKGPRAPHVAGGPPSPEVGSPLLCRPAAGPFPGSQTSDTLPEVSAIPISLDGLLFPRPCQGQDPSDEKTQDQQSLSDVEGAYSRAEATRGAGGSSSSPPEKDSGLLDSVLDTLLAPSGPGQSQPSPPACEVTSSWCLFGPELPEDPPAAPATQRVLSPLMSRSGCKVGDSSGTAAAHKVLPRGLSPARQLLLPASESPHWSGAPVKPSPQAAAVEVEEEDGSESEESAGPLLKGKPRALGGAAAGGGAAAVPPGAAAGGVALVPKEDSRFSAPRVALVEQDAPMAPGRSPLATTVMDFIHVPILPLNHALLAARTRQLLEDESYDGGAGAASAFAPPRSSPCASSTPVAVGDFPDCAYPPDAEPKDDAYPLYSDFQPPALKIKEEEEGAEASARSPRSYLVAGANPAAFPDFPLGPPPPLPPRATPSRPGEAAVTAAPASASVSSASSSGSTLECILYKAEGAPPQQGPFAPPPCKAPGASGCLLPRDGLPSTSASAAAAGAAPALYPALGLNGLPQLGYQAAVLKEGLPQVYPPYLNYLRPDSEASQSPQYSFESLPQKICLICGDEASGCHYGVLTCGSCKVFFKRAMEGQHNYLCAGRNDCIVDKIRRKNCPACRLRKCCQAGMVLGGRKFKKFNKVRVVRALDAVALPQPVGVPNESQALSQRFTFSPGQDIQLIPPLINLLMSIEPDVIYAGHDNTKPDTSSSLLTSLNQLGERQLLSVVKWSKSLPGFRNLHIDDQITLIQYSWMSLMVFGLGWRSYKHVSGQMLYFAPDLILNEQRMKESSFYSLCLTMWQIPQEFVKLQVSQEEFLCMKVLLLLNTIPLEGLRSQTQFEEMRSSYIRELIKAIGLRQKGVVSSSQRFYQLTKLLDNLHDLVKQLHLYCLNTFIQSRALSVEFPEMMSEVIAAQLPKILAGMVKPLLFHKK
Method in brief: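 Fluorescence from LiveBLAzer B/G FRET substrate cleavage (2 hr, RT) reported PR activation in PR-UAS-bla HEK 293T cells treated 16 hr at 37C/5% CO2 with compounds; medium contained 2% charcoal-stripped FBS.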

[19] = target: Androgen receptor (Homo sapiens) (UniProt P10275); assay: qHTS assay to identify small molecule agonists of the androgen receptor (AR) signaling pathway in the presence of an antagonist (AID 1259381; calls by dose curve; further: nearly all actives have a fitted effect of over 15% in size)
Chain of Androgen receptor (Homo sapiens) (P10275 whole entry, looked up): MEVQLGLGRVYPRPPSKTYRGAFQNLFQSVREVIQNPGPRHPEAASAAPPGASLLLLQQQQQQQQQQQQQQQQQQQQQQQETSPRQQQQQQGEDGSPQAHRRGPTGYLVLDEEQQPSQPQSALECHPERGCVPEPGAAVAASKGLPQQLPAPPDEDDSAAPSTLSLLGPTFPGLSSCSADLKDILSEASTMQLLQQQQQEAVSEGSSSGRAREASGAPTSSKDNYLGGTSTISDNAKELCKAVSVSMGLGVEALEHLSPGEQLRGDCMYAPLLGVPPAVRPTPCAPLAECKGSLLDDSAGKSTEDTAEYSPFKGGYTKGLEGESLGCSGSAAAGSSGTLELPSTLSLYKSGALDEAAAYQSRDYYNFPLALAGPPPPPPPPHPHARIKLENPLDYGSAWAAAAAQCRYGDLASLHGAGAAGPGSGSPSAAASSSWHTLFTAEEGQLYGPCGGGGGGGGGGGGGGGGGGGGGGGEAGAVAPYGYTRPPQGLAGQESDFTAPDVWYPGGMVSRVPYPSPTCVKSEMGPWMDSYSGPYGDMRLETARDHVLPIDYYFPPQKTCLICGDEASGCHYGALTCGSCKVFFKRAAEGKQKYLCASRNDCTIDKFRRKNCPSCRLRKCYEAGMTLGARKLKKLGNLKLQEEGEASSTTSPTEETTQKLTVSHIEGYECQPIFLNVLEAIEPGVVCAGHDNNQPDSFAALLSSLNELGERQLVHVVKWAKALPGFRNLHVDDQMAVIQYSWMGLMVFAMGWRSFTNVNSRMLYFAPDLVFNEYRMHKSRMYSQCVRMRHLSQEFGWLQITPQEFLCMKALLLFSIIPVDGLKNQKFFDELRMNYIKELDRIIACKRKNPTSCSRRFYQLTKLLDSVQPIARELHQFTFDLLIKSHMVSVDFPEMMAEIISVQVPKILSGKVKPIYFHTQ
Method in brief: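 AR antagonist background: nilutamide 3.0uM final. Cell line: MDA-kb2, MMTV-driven luciferase, responsive to both AR and GR. Exposure 16hr, 37C, no CO2; ONE-Glo luminescence.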

[20] = qHTS assay to identify small molecule agonists of the progesterone receptor (PR) signaling pathway - cell viability counter screen (AID 1346799; calls by dose curve; further: nearly all actives have a fitted effect of over 45% in size; further: potency means the concentration at half of the fitted maximal effect)
Method in brief: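 In parallel with the beta-lactamase readout, cytotoxicity toward PR-UAS-bla HEK293T cells was measured by CellTiter-Glo luminescence following 16 hr compound incubation in 2% charcoal-stripped FBS medium.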

Cc1nnc2n1-c1sc(CCc3ccc(CC(C)C)cc3)cc1C(c1ccccc1Cl)=NC2C (stereo unspecified)
Potency [1]: inactive
Potency [2]: inactive
Potency [3]: inactive
Potency [4]: inactive
outcome [5]: inactive
outcome [6]: inactive
Potency [7]: inactive
Potency [8]: inactive
Potency [9]: inactive
Potency [10]: 10.6 µM (active)
Potency [11]: 18.8 µM (active)
Potency [12]: 9.44 µM (active)
Potency [13]: 21.3 µM (active)
Potency [14]: 29.8 µM (active)
outcome [15]: inactive
outcome [16]: inactive

O=C1C(I)=CC(=C(c2cc(I)c(O)c(I)c2)c2ccccc2C(=O)O)C=C1I
Potency [1]: inactive
outcome [17]: inactive
Potency [2]: inactive
Potency [3]: inactive
Potency [4]: inactive
outcome [5]: inactive
outcome [6]: inactive
Potency [7]: inactive
Potency [8]: inactive
Potency [9]: inactive
Potency [11]: inactive
Potency [13]: inactive
Potency [14]: inactive
outcome [18]: inactive

CCN(CC)C(=O)Cl
Potency [10]: inactive
Potency [11]: inactive
Potency [12]: inactive
Potency [13]: inactive
Potency [14]: inactive
outcome [15]: inactive
Potency [19]: inactive
outcome [18]: inactive
Potency [20]: inactive
outcome [16]: inactive

C[C@]12CC[C@@H](O)C[C@@H]1CC[C@@H]1[C@@H]2CC[C@]2(C)C(=O)CC[C@@H]12
outcome [18]: inactive
Potency [20]: 68.6 µM (active)

N#Cc1cc([N+](=O)[O-])ccc1N
Potency [11]: inactive
Potency [12]: inactive
Potency [13]: inactive
Potency [14]: inactive
outcome [15]: inactive
outcome [18]: inactive
Potency [20]: inactive
outcome [16]: inactive

CC1COC(Cn2cncn2)(c2ccc(Oc3ccc(Cl)cc3)cc2Cl)O1 (stereo unspecified)
Potency [1]: inactive
outcome [17]: inactive
Potency [2]: inactive
Potency [3]: inactive
Potency [4]: inactive
outcome [5]: inactive
outcome [6]: inactive
Potency [7]: inactive
Potency [8]: inactive
Potency [9]: inactive
Potency [10]: 8.63 µM (active)
Potency [11]: inactive
Potency [12]: 4.33 µM (active)
Potency [13]: 21.9 µM (active)
Potency [14]: 10.9 µM (active)
outcome [15]: inactive

ClC(Cl)=C(c1ccc(Cl)cc1)c1ccccc1Cl
Potency [11]: inactive
Potency [14]: inactive
outcome [15]: inactive
Potency [19]: inactive
outcome [18]: inactive
Potency [20]: inactive
outcome [16]: inactive

Cc1cc(C(C)(C)c2ccc(O)c(C)c2)ccc1O
Potency [1]: inactive
outcome [17]: inactive
Potency [2]: inactive
Potency [3]: inactive
Potency [4]: inactive
outcome [5]: inactive
outcome [6]: inactive
Potency [7]: inactive
Potency [8]: inactive
Potency [9]: inactive
Potency [10]: 9.23 µM (active)
Potency [11]: 46.2 µM (active)
Potency [12]: 26 µM (active)
Potency [13]: 23.4 µM (active)
Potency [19]: inactive
outcome [18]: inactive

O=S(=O)(C(Cl)(Cl)Cl)C(Cl)(Cl)Cl
Potency [12]: 54.5 µM (active)
Potency [13]: 15.5 µM (active)
Potency [14]: 27.3 µM (active)
Potency [19]: inactive
outcome [18]: inactive
Potency [20]: inactive

CCOC(=O)C(O)(c1ccc(Cl)cc1)c1ccc(Cl)cc1
Potency [1]: inactive
outcome [17]: inactive
Potency [2]: inactive
Potency [3]: inactive
Potency [4]: inactive
outcome [5]: inactive
outcome [6]: inactive
Potency [7]: inactive
Potency [8]: inactive
Potency [9]: inactive
Potency [13]: 22.1 µM (active)
Potency [14]: 61.1 µM (active)
outcome [15]: inactive
Potency [19]: inactive
outcome [18]: inactive
outcome [16]: inactive

Cc1ccc(N(SC(F)(Cl)Cl)S(=O)(=O)N(C)C)cc1
Potency [1]: inactive
outcome [17]: inactive
Potency [3]: inactive
Potency [4]: inactive
outcome [5]: inactive
outcome [6]: inactive
Potency [7]: inactive
Potency [8]: inactive
Potency [9]: inactive
Potency [10]: 24.3 µM (active)
Potency [12]: 24.3 µM (active)
Potency [13]: 12.3 µM (active)
outcome [15]: inactive
Potency [19]: inactive
Potency [20]: inactive

Cc1cc(C)c(C(=O)P(=O)(c2ccccc2)c2ccccc2)c(C)c1
Potency [10]: 54.5 µM (active)
Potency [11]: inactive
Potency [12]: 54.5 µM (active)
Potency [13]: 43.6 µM (active)
Potency [14]: inactive
Potency [19]: inactive

ClC1=C(Cl)[C@]2(Cl)[C@@H]3[C@@H](Cl)[C@H]4O[C@H]4[C@@H]3C1(Cl)C2(Cl)Cl
Potency [1]: inactive
outcome [17]: inactive
Potency [2]: inactive
Potency [3]: inactive
outcome [5]: inactive
outcome [6]: inactive
Potency [7]: inactive
Potency [8]: inactive
Potency [9]: inactive
Potency [10]: inactive
outcome [15]: inactive
outcome [18]: inactive

Oc1c(Cl)ccc(Cl)c1Cl
outcome [18]: inactive

Cc1cccc(C)c1[N+](=O)[O-]
outcome [15]: inactive

Brc1ccc(Br)c(Br)c1
outcome [15]: inactive

Oc1ccc(Cl)cc1Cc1cc(Cl)ccc1O
Potency [11]: inactive

Cc1cccc([N+](=O)[O-])c1C
outcome [15]: inactive

Nc1cccc([N+](=O)[O-])c1
outcome [15]: inactive

Clc1ccccc1-c1ccccc1Cl
Potency [1]: inactive
outcome [17]: inactive
Potency [2]: inactive
Potency [4]: inactive
outcome [5]: inactive
outcome [6]: inactive
Potency [7]: inactive
Potency [8]: inactive
Potency [9]: inactive
outcome [18]: inactive
Potency [20]: inactive
